According to ChEMBL document CHEMBL3988442, “University of Dundee, Small-Polar-MMV Screening Library” (2021):
For some assays here: Entries with a potency or affinity are not part of this list.

Assays:
Design in all cases: scale not given: direction of the effect not stated beside the values
[1] = molecular target: Protein translocase subunit SecA (Escherichia coli (strain K12)) (UniProt P10408); assay: Assay to Identify E. coli SecA ATPase Inhibitors; assay type: functional; details: 30 µM
[2] = molecular target: T1, Ubiquitin-activating enzyme e1, putative (Leishmania donovani (strain BPK282A1)) (UniProt E9BSI1); assay: Leishmania donovani Ubiquitin Activating Enzyme (LdE1); assay type: functional; details: 30 µM
T1 sequence (whole entry): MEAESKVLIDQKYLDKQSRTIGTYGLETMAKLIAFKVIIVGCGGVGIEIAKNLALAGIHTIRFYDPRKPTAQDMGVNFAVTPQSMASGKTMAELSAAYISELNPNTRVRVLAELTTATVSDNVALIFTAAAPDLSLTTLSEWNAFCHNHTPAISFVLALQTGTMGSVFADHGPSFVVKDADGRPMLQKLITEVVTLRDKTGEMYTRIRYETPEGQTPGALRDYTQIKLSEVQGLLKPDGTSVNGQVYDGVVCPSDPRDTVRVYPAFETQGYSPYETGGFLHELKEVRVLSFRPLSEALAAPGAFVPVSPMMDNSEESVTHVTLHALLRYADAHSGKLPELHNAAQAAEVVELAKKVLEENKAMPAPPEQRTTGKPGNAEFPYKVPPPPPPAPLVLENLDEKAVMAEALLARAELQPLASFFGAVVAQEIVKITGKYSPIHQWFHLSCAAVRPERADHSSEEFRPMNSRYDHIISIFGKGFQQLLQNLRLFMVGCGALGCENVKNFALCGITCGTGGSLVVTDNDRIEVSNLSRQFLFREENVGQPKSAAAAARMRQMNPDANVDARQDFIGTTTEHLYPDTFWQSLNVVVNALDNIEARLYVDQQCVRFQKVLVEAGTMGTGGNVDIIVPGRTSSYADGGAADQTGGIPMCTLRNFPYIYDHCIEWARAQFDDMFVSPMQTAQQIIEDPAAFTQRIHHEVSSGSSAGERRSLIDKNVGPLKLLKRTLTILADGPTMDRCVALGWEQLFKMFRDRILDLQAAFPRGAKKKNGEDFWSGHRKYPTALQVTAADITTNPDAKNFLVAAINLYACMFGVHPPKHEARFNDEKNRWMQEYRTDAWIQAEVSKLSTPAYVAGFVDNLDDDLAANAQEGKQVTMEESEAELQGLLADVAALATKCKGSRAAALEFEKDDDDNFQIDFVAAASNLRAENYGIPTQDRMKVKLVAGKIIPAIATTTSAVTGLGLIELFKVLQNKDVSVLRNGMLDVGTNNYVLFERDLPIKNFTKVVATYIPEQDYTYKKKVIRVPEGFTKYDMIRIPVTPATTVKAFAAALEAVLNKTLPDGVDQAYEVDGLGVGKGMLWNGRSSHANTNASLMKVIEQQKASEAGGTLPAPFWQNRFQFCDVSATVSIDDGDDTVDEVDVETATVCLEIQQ

[3] = molecular target: AMP-activated protein kinase, AMPK (Homo sapiens) (UniProt P54646+O43741+P54619+Q9UGJ0+Q9Y478+Q13131+Q9UGI9); assay: AMP-dependent Kinase enzyme assay. An in vitro enzyme assay that detects ADP turnover that is directly proportional to AMPK activity. This uses naive AMPK that is activated during the assay with MK-8722; assay type: functional; details: 30 µM
[4] = molecular target: Sialic acid-binding Ig-like lectin 9 (Homo sapiens) (UniProt Q9Y336); assay: Hs-Siglec9 ALPHAscreen SOP 20170721; details: 10 µM
Trypanosoma cruzi = assay: Trypanosoma cruzi phosphomannomutase and mannose-1-phosphate guanylyltransferase assay; assay type: functional; details: 10 µM
[5] = molecular target: T2, Arginase-2, mitochondrial (Homo sapiens) (UniProt P78540); assay: in vitro enzyme assay to detect the production of urea directly proportional to the activity of Arginase II; assay type: functional; details: 33.3 µM; note: in the data most compounds retested in dose-response had high values
T2 sequence (whole entry): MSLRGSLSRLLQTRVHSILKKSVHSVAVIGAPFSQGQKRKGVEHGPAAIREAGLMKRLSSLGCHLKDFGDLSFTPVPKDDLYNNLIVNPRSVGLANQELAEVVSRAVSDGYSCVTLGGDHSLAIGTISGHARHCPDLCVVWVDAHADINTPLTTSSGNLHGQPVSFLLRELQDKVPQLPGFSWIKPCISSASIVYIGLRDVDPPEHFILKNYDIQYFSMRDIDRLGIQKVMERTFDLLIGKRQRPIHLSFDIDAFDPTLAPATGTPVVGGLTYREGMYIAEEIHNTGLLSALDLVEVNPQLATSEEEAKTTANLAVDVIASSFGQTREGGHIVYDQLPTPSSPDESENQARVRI

[6] = molecular target: T3, Proteasome subunit beta (Trypanosoma cruzi) (UniProt O96673); assay: Trypanosoma cruzi proteasome chymotrypsin-like activity (TcProtChymo) assay.; note: in the data most compounds retested in dose-response had high values; assay type: functional; details: 9.37 µM
T3 sequence (whole entry): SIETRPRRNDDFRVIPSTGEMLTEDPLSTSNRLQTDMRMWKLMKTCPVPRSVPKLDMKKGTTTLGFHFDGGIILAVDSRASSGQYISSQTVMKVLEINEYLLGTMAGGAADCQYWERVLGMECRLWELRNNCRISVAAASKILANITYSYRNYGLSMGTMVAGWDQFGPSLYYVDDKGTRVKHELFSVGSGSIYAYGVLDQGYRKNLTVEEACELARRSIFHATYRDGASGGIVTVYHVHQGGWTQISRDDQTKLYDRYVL

Homo sapiens = organism: Homo sapiens; assay: To identify inhibition of the IFN signalling (Jak-Stat) pathway via expression of an eGFP reporter gene under the control of an IFN-stimulated response element (ISRE) containing MxA promoter.; assay type: functional; details: 30 µM
[7] = molecular target: T4, Tyrosyl-tRNA synthetase, putative (Trypanosoma cruzi (strain CL Brener)) (UniProt Q4DSP6); assay: Trypanosoma cruzi tyrosyl tRNA synthetase (TcYRS) _High Tyrosine SOP; assay type: functional; details: 30 µM; note: in the data most compounds retested in dose-response had high values
T4 sequence (whole entry): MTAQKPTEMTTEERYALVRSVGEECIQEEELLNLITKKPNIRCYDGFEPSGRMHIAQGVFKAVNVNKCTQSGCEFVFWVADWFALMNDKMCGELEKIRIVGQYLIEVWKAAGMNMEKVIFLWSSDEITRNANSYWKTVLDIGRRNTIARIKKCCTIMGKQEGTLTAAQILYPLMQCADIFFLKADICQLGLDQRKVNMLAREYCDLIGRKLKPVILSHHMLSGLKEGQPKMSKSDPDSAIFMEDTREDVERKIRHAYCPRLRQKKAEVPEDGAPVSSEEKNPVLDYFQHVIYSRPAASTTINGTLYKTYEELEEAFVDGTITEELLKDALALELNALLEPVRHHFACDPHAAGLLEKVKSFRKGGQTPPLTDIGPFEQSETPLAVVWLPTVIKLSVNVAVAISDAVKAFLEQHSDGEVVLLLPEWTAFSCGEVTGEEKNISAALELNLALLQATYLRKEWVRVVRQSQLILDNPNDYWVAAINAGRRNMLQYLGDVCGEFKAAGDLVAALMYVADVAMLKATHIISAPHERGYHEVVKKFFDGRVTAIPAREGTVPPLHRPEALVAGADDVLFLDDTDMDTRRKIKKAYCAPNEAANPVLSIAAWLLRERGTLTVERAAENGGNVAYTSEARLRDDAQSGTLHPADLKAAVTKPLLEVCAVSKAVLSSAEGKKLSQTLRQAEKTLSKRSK

[8] = molecular target: T4, Tyrosyl-tRNA synthetase, putative (Trypanosoma cruzi (strain CL Brener)); assay: Trypanosoma cruzi tyrosyl tRNA synthetase (TcYRS) SOP; assay type: functional; details: 30 µM
[9] = molecular target: Chromo domain-containing protein 1 (Saccharomyces cerevisiae (strain ATCC 204508 / S288c) (Baker's yeast)) (UniProt P32657); assay: ScCHD-1 Enzyme Inhibition Assay; assay type: functional; details: 30 µM; note: in the data most compounds retested in dose-response had high values
Chain of Chromo domain-containing protein 1 (Saccharomyces cerevisiae (strain ATCC 204508 / S288c) (Baker's yeast)) (P32657 whole entry, the tested form may be a part): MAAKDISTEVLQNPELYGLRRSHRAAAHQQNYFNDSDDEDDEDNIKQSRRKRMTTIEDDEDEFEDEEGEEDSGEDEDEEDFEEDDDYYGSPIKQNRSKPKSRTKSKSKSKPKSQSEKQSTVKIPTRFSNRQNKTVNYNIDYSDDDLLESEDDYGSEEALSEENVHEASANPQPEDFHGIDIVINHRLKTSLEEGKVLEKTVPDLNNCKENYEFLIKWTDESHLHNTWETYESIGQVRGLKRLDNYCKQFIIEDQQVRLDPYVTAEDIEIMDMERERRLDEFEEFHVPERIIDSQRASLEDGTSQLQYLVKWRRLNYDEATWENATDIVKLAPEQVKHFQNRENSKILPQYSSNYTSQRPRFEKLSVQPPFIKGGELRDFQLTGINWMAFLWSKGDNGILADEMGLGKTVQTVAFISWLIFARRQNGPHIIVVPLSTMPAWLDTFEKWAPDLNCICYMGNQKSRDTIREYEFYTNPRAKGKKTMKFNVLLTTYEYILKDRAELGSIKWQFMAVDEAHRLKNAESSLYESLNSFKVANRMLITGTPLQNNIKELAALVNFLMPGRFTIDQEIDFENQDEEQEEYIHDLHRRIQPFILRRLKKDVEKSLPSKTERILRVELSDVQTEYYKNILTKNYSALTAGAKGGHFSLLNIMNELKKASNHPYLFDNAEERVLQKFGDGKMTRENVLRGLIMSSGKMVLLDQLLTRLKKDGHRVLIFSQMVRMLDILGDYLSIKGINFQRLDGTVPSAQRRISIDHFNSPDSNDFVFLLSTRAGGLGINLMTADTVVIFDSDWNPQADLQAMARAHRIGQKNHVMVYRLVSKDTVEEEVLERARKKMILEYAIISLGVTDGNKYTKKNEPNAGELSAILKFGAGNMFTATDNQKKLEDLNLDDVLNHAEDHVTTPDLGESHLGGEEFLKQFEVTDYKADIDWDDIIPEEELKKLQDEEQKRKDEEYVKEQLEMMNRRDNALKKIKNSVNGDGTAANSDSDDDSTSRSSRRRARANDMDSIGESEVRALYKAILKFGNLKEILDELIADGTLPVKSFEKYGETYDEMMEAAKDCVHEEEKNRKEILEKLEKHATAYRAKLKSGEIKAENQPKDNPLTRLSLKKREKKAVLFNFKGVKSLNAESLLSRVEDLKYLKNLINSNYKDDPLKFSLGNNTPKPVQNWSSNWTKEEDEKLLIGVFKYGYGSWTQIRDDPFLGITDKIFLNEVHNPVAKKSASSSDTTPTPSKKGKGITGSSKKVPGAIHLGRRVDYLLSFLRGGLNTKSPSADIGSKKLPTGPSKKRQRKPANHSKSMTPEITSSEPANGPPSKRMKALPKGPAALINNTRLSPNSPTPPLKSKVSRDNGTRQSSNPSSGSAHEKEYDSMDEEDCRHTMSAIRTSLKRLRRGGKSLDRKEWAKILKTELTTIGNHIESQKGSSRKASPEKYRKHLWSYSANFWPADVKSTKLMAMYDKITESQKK

Chain of Protein translocase subunit SecA (Escherichia coli (strain K12)) (P10408 whole entry): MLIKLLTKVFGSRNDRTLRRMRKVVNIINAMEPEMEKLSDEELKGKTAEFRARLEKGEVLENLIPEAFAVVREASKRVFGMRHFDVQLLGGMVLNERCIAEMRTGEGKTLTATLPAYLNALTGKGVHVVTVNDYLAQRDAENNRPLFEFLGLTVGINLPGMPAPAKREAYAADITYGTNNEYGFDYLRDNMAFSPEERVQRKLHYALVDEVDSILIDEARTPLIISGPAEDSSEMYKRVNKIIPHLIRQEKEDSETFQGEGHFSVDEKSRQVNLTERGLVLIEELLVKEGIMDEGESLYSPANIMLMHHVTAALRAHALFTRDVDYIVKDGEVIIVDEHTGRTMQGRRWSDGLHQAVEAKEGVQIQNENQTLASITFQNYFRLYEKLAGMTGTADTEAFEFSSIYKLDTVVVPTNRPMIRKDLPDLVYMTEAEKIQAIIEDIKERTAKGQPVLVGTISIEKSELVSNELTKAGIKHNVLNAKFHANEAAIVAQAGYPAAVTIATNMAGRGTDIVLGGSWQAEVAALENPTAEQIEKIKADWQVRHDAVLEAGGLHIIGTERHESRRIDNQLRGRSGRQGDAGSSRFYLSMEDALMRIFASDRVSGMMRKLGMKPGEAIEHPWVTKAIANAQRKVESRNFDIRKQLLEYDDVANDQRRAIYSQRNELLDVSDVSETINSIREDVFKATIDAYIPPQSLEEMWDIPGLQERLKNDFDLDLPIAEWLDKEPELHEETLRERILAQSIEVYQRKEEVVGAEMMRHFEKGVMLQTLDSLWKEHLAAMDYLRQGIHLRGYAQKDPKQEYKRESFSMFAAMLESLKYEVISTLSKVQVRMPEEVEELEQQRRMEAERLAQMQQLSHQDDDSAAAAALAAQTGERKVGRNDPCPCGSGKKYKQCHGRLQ
Chain of Sialic acid-binding Ig-like lectin 9 (Homo sapiens) (Q9Y336 whole entry): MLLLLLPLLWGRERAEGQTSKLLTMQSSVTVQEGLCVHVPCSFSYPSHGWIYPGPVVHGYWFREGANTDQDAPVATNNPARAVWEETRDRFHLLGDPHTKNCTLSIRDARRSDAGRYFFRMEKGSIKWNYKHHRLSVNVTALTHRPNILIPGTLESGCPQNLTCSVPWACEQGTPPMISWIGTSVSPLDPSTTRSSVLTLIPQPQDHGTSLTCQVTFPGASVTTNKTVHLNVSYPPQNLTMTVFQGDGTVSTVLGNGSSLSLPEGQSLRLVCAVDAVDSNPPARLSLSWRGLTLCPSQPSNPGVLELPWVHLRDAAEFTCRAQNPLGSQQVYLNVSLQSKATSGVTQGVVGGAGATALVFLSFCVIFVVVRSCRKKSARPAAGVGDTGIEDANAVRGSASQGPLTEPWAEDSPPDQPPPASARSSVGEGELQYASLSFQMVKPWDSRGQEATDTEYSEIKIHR

Row | SMILES | Percent Effect [1] | Percent Effect [2] | Percent Effect [3] | Percent Effect [4] | Percent Effect (Trypanosoma cruzi) | Percent Effect [5] | Percent Effect [6] | Percent Effect (Homo sapiens) | Percent Effect [7] | Percent Effect [8] | Percent Effect [9]
1 | Cc1cccc(COC[C@@H]2CC[C@H]3[C@H](CCN3Cc3ccco3)O2)n1 | -0.0692% | 16.4% | -0.44% | 9.35% | 7.74% | -2.79% | 15.2% | -16.7% | 5.21% | 13.6% | -7.59%
2 | Fc1cc(CNCc2ccc3c(c2)CCO3)ccc1N1CCOCC1 | -0.571% | -8.11% | -9.24% | -2.02% | 0% | -2.86% | 6.38% | 2.17% | -2.65% | 0% | -3.66%
3 | O=C(NCCN1CCOCC1)c1ccc(-n2ccc3ccccc32)s1 | -2.64% | 10.4% | 4.76% | -1.07% | 1.08% | -3.23% | 8.01% | 28.5% | 3.17% | 11.5% | -7.3%
4 | CC(C)C(Sc1nnnn1-c1ccccc1)C(=O)NCc1cccnc1 (stereo unspecified) | -3.59% | 7.79% | 1.33% | -5.13% | -8.05% | -1.42% | 13% | 17% | 4.85% | 9.76% | -8.86%
5 | O=C(c1ccccc1-c1ccccc1)N1CCOC2(CNCCOC2)C1 (stereo unspecified) | -2.01% | 8.11% | -0.846% | 7.99% | 0% | 4.76% | 17.9% | 1.86% | 5.82% | 14.6% | -1.37%
6 | COCCN1CCN(CCS(=O)(=O)C(F)(F)F)CC1C (stereo unspecified) | -3.49% | 8.11% | -8.33% | 4.35% | -3.62% | -4.25% | 0.179% | 25.8% | 2.97% | 11% | 9.67%
7 | CC(C)(C)c1nnc(CN2CCN(CC(O)c3ccccc3)CC2)o1 (stereo unspecified) | -4.73% | 10.1% | -1.08% | 7.24% | 2.55% | 0% | -6.31% | 10.4% | 5.42% | 16.5% | -5.94%
8 | CCN(CC)CC1CN(CCc2ccccc2)Cc2nccn2C1 (stereo unspecified) | -3.63% | -2.74% | 1.1% | 4.51% | 3.77% | -1.6% | 1.28% | 2.5% | 7.29% | 8.64% | -0.569%
9 | CCNC(=O)c1ccc2c(c1)nc1n2CCN(Cc2ccco2)C1 | -1.58% | 2.63% | 10.5% | 1.2% | -0.0974% | -4.73% | 13.7% | 8.32% | 0% | 0% | -5.62%
10 | CCc1ccc(S(=O)(=O)Nc2cc(C(=O)O)c(F)cc2F)s1 | -10.3% | 2.63% | -14.5% | 19.8% | 9.99% | 1.08% | 6.51% | 4.81% | 2.46% | 16.1% | -10.2%
11 | CCCNC(=O)Cn1cc(-c2ccccc2)cn1 | -4.24% | 8.86% | 12.1% | -0.382% | -5.64% | -0.645% | 4.97% | 8.94% | 2.08% | 7.59% | -18.4%
12 | CCN(c1ccc(C(=O)NCCCN2CCOCC2)cc1)S(=O)(=O)CC | -3.73% | 10.5% | -2.83% | -8.52% | -6.33% | 2.37% | 15.8% | -2.55% | -1.06% | -2.6% | -5.76%
13 | CCc1nc(C2CCCN2CC(=O)Nc2nncs2)no1 (stereo unspecified) | -3.67% | 5.2% | -3.54% | 12.8% | 3.37% | -3.2% | 2.53% | 12.1% | 10.7% | 21.9% | -9.06%
14 | c1cnn(CC2CN(CC3CCCC3)CCO2)c1 (stereo unspecified) | -5.26% | 3.8% | -0.822% | 1.53% | 0.308% | 0.645% | 10.6% | -2.54% | 5.21% | -15.2% | -17.2%
15 | O=C1[C@H]2CC[C@H](CN(C3CSCCSC3)C2)N1Cc1cscn1 | -0.514% | 2.74% | 6.23% | 4.75% | -8.53% | -1.2% | 18.4% | 8.4% | 8.33% | 16.1% | 1.67%
16 | CCNC(=O)c1nnc2ccc(N3CCOCC3)cc2n1 | -7.02% | -1.33% | 58.5% | 3.63% | -6.09% | -3.7% | 7.95% | 19.8% | 7.41% | 7.69% | -13.2%
